Assay [1] is described as follows: NCI Yeast Anticancer Drug Screen. Data for the rad50 strain (AID 155).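 Also: 0% = growth of vehicle-only cultures of the same strain.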 Particulars: S. cerevisiae rad50 strain growth inhibition; at 50.0 µM; stronger effect = higher value. The gist of the method: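 Vehicle-treated cultures provide the reference for the growth inhibition reported for compound-exposed, repair-deficient yeast.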
A short description of assay [2]: NCI Yeast Anticancer Drug Screen. Data for the mec2-1 strain (AID 157). Particulars: S. cerevisiae mec2-1 strain, at 50.0 µM, stronger effect = higher value. In outline:
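Strain: mec2-1 (DNA repair/cell cycle alteration). Compound exposure, then growth measured; inhibition expressed relative to vehicle.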

Assay [3] is described as follows: NCI Yeast Anticancer Drug Screen. Data for the sgs1 mgt1 strain (AID 161).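 Also: 0% = growth of cultures given vehicle only.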 Particulars: S. cerevisiae sgs1 mgt1 strain, at 50.0 µM, stronger effect = higher value. In outline: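 Mutant yeast exposed to compound; growth scored against vehicle-only wells.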
A short description of assay [4]: NCI Yeast Anticancer Drug Screen. Data for the cln2 rad14 strain (AID 165).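 Also: 0% = growth equal to vehicle treated cultures.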 Particulars: S. cerevisiae cln2 rad14 strain, at 50.0 µM, stronger effect = higher value. The gist of the method:
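Compounds are applied to the cln2 rad14 yeast strain, and growth is then compared with that of vehicle-treated cultures to give inhibition.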

Assay [5] is described as follows: NCI Yeast Anticancer Drug Screen. Data for the bub3 strain (AID 167). Conditions: S. cerevisiae bub3 mutant strain, at 50.0 µM, stronger effect = higher value. In outline:
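Mutant yeast screening strain plus compound; vehicle-treated cultures serve as the 0% inhibition reference.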

A short description of assay [6]: NCI Yeast Anticancer Drug Screen. Data for the mlh1 rad18 strain (AID 175). Conditions: S. cerevisiae mlh1 rad18 strain growth inhibition; at 50.0 µM; stronger effect = higher value. The gist of the method:
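Read-out is yeast growth inhibition, calculated against vehicle-only controls. The compound was applied to a strain engineered with DNA damage repair alterations.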

The panel holds about 79,000 compounds, 15% with a hit somewhere; the sample as a whole holds those more often. Values without a mark were called inactive. Activity calls are given as the source filed them. Rule as the data show it: active = growth inhibition above about 70%; inactive = the rest.

21 compounds from PubChem BioAssay (NCI) can be followed below.

Consider `CC(NC(=O)c1ccccc1)N(C)[N+](=O)[O-]` (stereo unspecified), for which the growth inhibition in assay [1] was -3.7%; in assay [2], 4%; in assay [3], 2.5%; in assay [4] it was -13.4%; in assay [5] it was 5.45%; in assay [6], -5.55%.
Consider `CC(C)CCC1C(=O)NC(=O)NC1=O`, for which the growth inhibition in assay [1] was -0.2%; in assay [2], -6.15%; in assay [3], -15.4%; in assay [4] it was 8.1%; in assay [5], -4.05%; in assay [6], -1.15%.
As for `CCCCNC(=O)C(Cl)Cl`, the growth inhibition in assay [1] was 20.2%; in assay [2], 5.4%; in assay [3], 8.65%; in assay [4], 2.4%; in assay [5] it was -14.8%; in assay [6] it was 13.9%.
On to `Nc1ccc(C(=O)O)cc1[As](O)O`, for which the growth inhibition in assay [1] was -15.1%; in assay [2], -4.05%; in assay [3], 5.95%; in assay [4] it was -6.4%; in assay [5] it was 0.6%; in assay [6], -17.8%.
For `O=C1OCC2(CO)SC(c3ccccc3)NC12` (stereo unspecified), the growth inhibition was -11.1% in assay [1]; -0.3% in assay [2]; -17.1% in assay [3]; -20.6% in assay [4]; -4.6% in assay [5]; -7.45% in assay [6].
Turning to `CC(=O)OC1CCC2(C)C(CC(=O)C3C2CCC2(C)C(OC(C)=O)CCC32)C1` (stereo unspecified), the growth inhibition in assay [1] is 7.35%; in assay [2] it was 7.35%; in assay [3], 1.5%; in assay [4], 15.8%; in assay [5], -4.2%; in assay [6], 2.15%.
In the case of `BrP(Br)(c1ccccc1)(c1ccccc1)c1ccccc1`, the growth inhibition in assay [1] is -1.6%; in assay [2], -28.8%; in assay [3], 17.1%; in assay [4], 25.4%; in assay [5], 10.7%; in assay [6], -0.1%.
In the case of `CC([NH-])C[NH-].CC([NH-])C[NH-].[Cl-].[Cl-].[Co+3].[O-][Cl+3]([O-])([O-])O` (stereo unspecified), the growth inhibition was 37.5% in assay [1]; 12.6% in assay [2]; 40.5% in assay [3]; 25.6% in assay [4]; 16.9% in assay [5]; 1.6% in assay [6].
As to `O=C(c1ccccc1)N1CC(Cl)CN(C(=O)c2ccccc2)CC(Cl)C1` (stereo unspecified), the growth inhibition in assay [1] was 21.4%; in assay [2], 26%; in assay [3], 37.8%; in assay [4], 14.8%; in assay [5], 16.3%; in assay [6] it was 25.6%.
With `O=C1C=CC2(C=C1)CCN=c1c(O)c3c(c(O)c12)=NC=N3`, the growth inhibition in assay [1] was 15.5%; in assay [2], 7.55%; in assay [3], 8.5%; in assay [4] it was 29.2%; in assay [5], 11.9%; in assay [6] it was -4.5%.
For the compound `FC(F)(F)[S-].FC(F)(F)[S-].[C-]#[O+].[C-]#[O+].[C-]#[O+].[C-]#[O+].[C-]#[O+].[C-]#[O+].[C-]#[O+].[C-]#[O+].[Mn].[Mn]`, the growth inhibition in assay [1] is 99.3% (active); in assay [2] it was 99.6% (active); in assay [3] it was 99.7% (active); in assay [4], 99% (active); in assay [5], 99% (active); in assay [6], 99.3% (active).
On to `NC(CSSCC(N)C(=O)c1ccccc1)C(=O)c1ccccc1` (stereo unspecified), for which the growth inhibition in assay [1] was 23.9%; in assay [2], 0.8%; in assay [3] it was 9.3%; in assay [4], 6%; in assay [5], 6.55%; in assay [6], 4.35%.
For the compound `O=C(O)c1ccccc1/C=N\NC(=S)NC1CN2CCC1CC2` (stereo unspecified), the growth inhibition in assay [1] was 9.45%; in assay [2] it was 6.25%; in assay [3], 6.85%; in assay [4], -0.5%; in assay [5] it was 34.6%; in assay [6], -18.6%.
Consider `O=S1(=O)CCCCO1`, for which the growth inhibition in assay [1] was -6%; in assay [2], 1.65%; in assay [3], -10.9%; in assay [4] it was 17.2%; in assay [5] it was -8.95%; in assay [6], 4.4%.
Regarding `CCCCS(=O)CCC(N)P(=O)(O)O` (stereo unspecified), the growth inhibition was -50.6% in assay [1]; -54% in assay [2]; -52.8% in assay [3]; -9.9% in assay [4]; 1% in assay [5]; -38.2% in assay [6].
In the case of `CC(=O)[O-].CC(=O)[O-].O=C(N/N=C/c1cc(Cl)cc(Cl)c1O)c1ccncc1.[Cu+2]`, the growth inhibition is 2.55% in assay [1]; 2.75% in assay [2]; 10.7% in assay [3]; 51.1% in assay [4]; -4.05% in assay [5]; 9.85% in assay [6].
In the case of `CCCCOC(N)=O`, the growth inhibition in assay [1] was -34.6%; in assay [2], -11.6%; in assay [3], 29.4%; in assay [4], -19.9%; in assay [5], 0.1%; in assay [6], 0.3%.
With `COc1cc2c(cc1O)-c1c(OC)c(O)cc3c1C(C2)N(C)CC3` (stereo unspecified), the growth inhibition in assay [1] is -20.6%; in assay [2], -22.4%; in assay [3], -22.6%; in assay [4], -16.4%; in assay [5], -24.4%; in assay [6], -46.9%.
Regarding `F[C](F)(F)[Hg][c]1ccccc1`, the growth inhibition was 99.3% (active) in assay [1]; 99.7% (active) in assay [2]; 99.5% (active) in assay [3]; 98.8% (active) in assay [4]; 99.5% (active) in assay [5]; 99.3% (active) in assay [6].
Regarding `CCOC(OC1=C(C#N)CCCC1)C(C)[Se]c1ccccc1` (stereo unspecified), the growth inhibition is 63% in assay [1]; 25.2% in assay [2]; 54.2% in assay [3]; 41.9% in assay [4]; 50.4% in assay [5]; 34% in assay [6].
Turning to `CC(=O)Oc1ccc(CCN(C)C2CC3CCC2(C)C3(C)C)cc1OC(C)=O` (stereo unspecified), the growth inhibition was 51.4% in assay [1]; 21.4% in assay [2]; 46.2% in assay [3]; -11.2% in assay [4]; 6.1% in assay [5]; 41% in assay [6].
